The list is not random: actives were taken first. Their share in the collection is about 2.8%.
SENP6 inh: SENP6 protease inhibition; inhibition, % at 10 µM; Q9GZR1; Recombinant SENP6 catalytic domain, aminoluciferin luminescence; AID 2599; hit rate 1.8% among 330,000;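 active = inhibition above about 50% at the single tested dose, limit read from the data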;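 also: plate controls were DMSO wells with enzyme for no effect and DMSO wells lacking enzyme for full effect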
SENP8 block-1: SENP8 (human) protease inhibition. hit rate 0.64% among 360,000. inhibition, % at 20 µM. Q96LD8. AID 602440. recombinant SENP8, Nedd8 substrate fluorescence; in the data active = inhibition mostly above about 40%, no sharp cut-off; inactive = mostly below about 27%
Target sequence (Q96LD8 whole entry, looked up): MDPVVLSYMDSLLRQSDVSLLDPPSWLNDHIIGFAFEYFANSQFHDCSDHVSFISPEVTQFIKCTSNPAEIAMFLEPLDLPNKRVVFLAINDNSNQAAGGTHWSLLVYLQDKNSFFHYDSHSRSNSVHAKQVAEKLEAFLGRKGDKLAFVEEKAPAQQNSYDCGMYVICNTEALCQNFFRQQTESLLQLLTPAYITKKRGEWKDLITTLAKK
SENP8 block-2: blocks the human protease SENP8. Q96LD8. purified SENP8, Z-RLRGG-aminoluciferin cleavage, luminescence. inhibition, % at 10 µM. hit rate 1.2% among 330,000; in the data active = inhibition above about 50%
SENP7 block: SENP7 protease inhibition; hit rate 1.5% among 330,000; recombinant SENP7, Z-RLRGG-aminoluciferin luminescence, 40 min; inhibition, % at 5 µM;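 active = inhibition above about 50% at the single test dose, limit read from the data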;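 also: plate controls were DMSO with enzyme for no effect and no enzyme buffer wells for full effect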
Target sequence (Q9BQF6 706-1050 limits assumed): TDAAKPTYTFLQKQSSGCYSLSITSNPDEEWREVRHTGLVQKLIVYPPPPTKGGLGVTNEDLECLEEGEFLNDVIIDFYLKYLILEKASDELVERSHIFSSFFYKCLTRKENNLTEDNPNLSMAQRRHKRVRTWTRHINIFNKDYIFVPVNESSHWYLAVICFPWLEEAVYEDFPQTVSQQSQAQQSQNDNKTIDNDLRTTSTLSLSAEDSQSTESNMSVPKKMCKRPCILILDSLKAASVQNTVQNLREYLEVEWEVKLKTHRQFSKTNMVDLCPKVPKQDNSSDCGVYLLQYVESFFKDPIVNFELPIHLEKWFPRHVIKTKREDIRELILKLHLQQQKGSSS
HSP90 refold inh: blocks HSP90-mediated luciferase refolding in reticulocyte lysate; hit rate 0.91% among 290,000; Rabbit reticulocyte lysate, luciferase refolding luminescence, 3 h; AID 1789; inhibition, % at 5.6 µM;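 active = inhibition above the screen-wide mean plus 3 SD, computed separately per campaign, cut at about 16% in these data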;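 also: 0% = DMSO wells and 100% = 60 µM geldanamycin wells; inhibitors lower the luminescence because luciferase stays unfolded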
HSP90 inh confirm: confirmation of HSP90 inhibitors; shares compounds with HSP90 refold inh; rabbit reticulocyte lysate, luciferase refolding luminescence, 3 h; inhibition, % at 5.9 µM; hit rate 64% among 2,300; AID 1846; in the data active = inhibition above about 18%;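 also: 0% = vehicle wells and 100% = reference inhibitor wells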
FLuc counter: blocks native firefly luciferase in HSP90 counter-screen | hit rate 48% among 2,300 | shares compounds with HSP90 refold inh | inhibition, % at 5.9 µM | AID 1847 | purified native firefly luciferase, luminescence;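 active = inhibition above the mean inhibition of all tested sample wells plus 3 SD, cut at about 10% in these data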;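 also: 0% = DMSO with luciferase and 100% = wells lacking luciferase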
Active calls of the source: *; . = no result shown.

SMILES	SENP6 inh	SENP8 block-1	SENP8 block-2	SENP7 block	HSP90 refold inh	others
O=C(C1=C[C@H](c2csc3ccccc23)C[C@H](OCCCCO)O1)N1CCN(Cc2ccc3c(c2)OCO3)CC1	-15.6	11.6	-20.1	-13.1	19.1*	HSP90 inh confirm=-6.3;FLuc counter=-13.4
COc1ccc(NC(=O)N(Cc2cccs2)Cc2cc3cc4c(cc3[nH]c2=O)OCO4)cc1	-3.6	.	-1.7	-3.2	3.3
CNC(=O)c1sccc1Oc1ccc(F)cc1[N+](=O)[O-]	-1.1	10.1	-4.1	-6.0	-0.1
CN(C)c1ccc(N=C/C=C2\N(C)c3ccccc3C2(C)C)cc1	-16.8	22.2	-4.1	8.6	7.5
COc1ccc(OCc2cccc(C(=O)Nn3cc([N+](=O)[O-])cn3)c2)cc1	-6.2	24.2	-1.9	8.7	18.4*	HSP90 inh confirm=61.9*;FLuc counter=27.5*
C[C@@H](NC(=O)/C(C#N)=C/c1ccc(O)c(O)c1)c1ccccc1	-4.2	-49.8	2.9	1.8	.
C=CCOc1ccc(CNc2nccs2)cc1OCC	-0.2	20.8	2.3	12.2	-1.8
Cc1cccc(C)c1NC(=O)C(c1ccccc1)n1c(=O)c(-c2cc3ccccc3[nH]2)nc2ccccc21 (stereo unspecified)	.	-429.6	.	.	.
Nc1c(C(=O)OCC2CCCO2)c2nc3ccccc3nc2n1C1CCCC1 (stereo unspecified)	-0.5	-287.8	10.7	-2.2	17.2*	HSP90 inh confirm=-1.7;FLuc counter=-7.7
CC(C)NCc1cccc([N+](=O)[O-])c1	-11.0	13.6	-4.6	9.2	-1.1
COc1ccc(/C=C2\CN(Cc3ccccc3)C/C(=C\c3ccc(OC)c(O)c3)C2=O)cc1O	-19.4	22.9	3.1	-1.4	18.5*
O=C(NCCc1ccccc1)C1CCC(CNS(=O)(=O)c2ccccc2)CC1 (stereo unspecified)	-5.7	9.9	-11.7	-15.3	0.7
CCOC(=O)N1CCC(Nc2c(-c3ccc(C)c(C)c3)c(=O)c2=O)CC1	4.5	47.2*	0.9	4.5	-1.9
Cc1ccc(NC(=O)c2cnccn2)cc1S(=O)(=O)N(C)C	-16.3	18.9	-7.7	-3.9	-2.5
O=C(NCc1ccc(Cl)cc1)N1CCN(S(=O)(=O)c2ccccc2)CC1	-3.6	5.0	1.1	3.7	38.0*	HSP90 inh confirm=-1.4;FLuc counter=-5.7
CC(C)OC(=O)c1sc2nc(-c3ccccc3)ccc2c1N	-10.2	-296.0	16.9	-4.8	44.4*	HSP90 inh confirm=53.5*;FLuc counter=52.4*
O=C(OCc1ccccn1)c1ccc(COc2ccc3ccccc3c2)o1	25.8	25.8	4.5	-4.4	44.5*	HSP90 inh confirm=63.2*;FLuc counter=-11.4
CCSc1nnc(NC(=O)c2cccnc2)s1	10.8	10.2	-0.3	16.2	2.2
Cn1c(SCC(=O)OC2CCCCC2)nnc1-c1ccco1	12.0	18.6	-4.5	5.9	21.8*	HSP90 inh confirm=-10.6;FLuc counter=-17.8
COc1ccc(NC(=O)O/N=C/c2c(C)nn(C(C)(C)C)c2C)cc1	1.6	9.2	-2.5	1.4	32.8*	HSP90 inh confirm=50.7*;FLuc counter=52.9*
O=CN(/C=C1\Sc2ccccc2C1=O)Cc1ccccc1	12.8	-68.2	2.8	0.6	34.4*	HSP90 inh confirm=0.3;FLuc counter=-11.8
CCOc1ccc(NC(=O)N2CCC(c3nc4ccccc4[nH]3)CC2)cc1	-13.1	9.9	3.3	2.7	25.5*	HSP90 inh confirm=-12.7;FLuc counter=-15.8
O=C(C=Cc1ccccc1)c1c[nH]c2ccccc2c1=O	.	-14.7	.	.	.
COc1ccc(/C=C/C(=O)NC(=S)NNC(=O)c2cc(OC)c(OC)c(OC)c2)cc1OC	-6.5	-142.6	5.0	0.4	2.5
Cc1cc(C)c2nc(N3CCCC(C(=O)NCCCN4CCOCC4)C3)sc2c1 (stereo unspecified)	-8.7	16.8	-9.6	-6.4	2.2
SMILES	SENP6 inh	SENP8 block-1	SENP8 block-2	SENP7 block	HSP90 refold inh	others
CCOC(=O)/C(C#N)=C\c1cc(C)n(-c2ccccc2)c1C	-29.6	-94.6	-16.6	3.4	49.9*	HSP90 inh confirm=62.7*;FLuc counter=61.7*
O=C(CN1C(=O)CCC1=O)Nc1cccc2c1C(=O)NC2=O	2.8	-250.0	-7.8	-8.6	21.4*	HSP90 inh confirm=2.6;FLuc counter=-2.8
Cc1oc(C(=O)O)cc1COc1ccc2c3c(c(=O)oc2c1)CCC3	30.6	-300.0	7.7	5.3	19.3*	HSP90 inh confirm=8.2;FLuc counter=-14.8
COc1ccc(OCC(=O)NCCNC(=O)c2ccncc2)cc1	-6.5	15.4	2.8	2.2	7.9
Nc1nc(-c2ccco2)c(-c2ccco2)s1	-3.4	-67.2	7.5	9.9	20.4*	HSP90 inh confirm=-0.2;FLuc counter=-3.2
CC(C)(C)/C(O)=C/c1nc2cc(Cl)ccc2oc1=O	-15.8	10.5	-11.9	-10.5	79.7*	HSP90 inh confirm=80.6*;FLuc counter=-14.3
COc1ccc(CCNC(=O)CC2SC(=NCc3ccccc3OC)NC2=O)cc1 (stereo unspecified)	0.2	20.1	-2.8	-11.4	0.4
COc1cc(OC)cc(-c2cc3nc(C)c(CCC(=O)O)c(C)n3n2)c1	.	-381.5	.	.	24.6*
CC(C)c1ccc(/C=C/c2ccc(=O)n(C)n2)cc1	83.7*	-374.3	69.4*	84.5*	-4.1
CCOc1ccc(OCc2cccc(C(=O)N3CCOCC3)c2)cc1	44.6	-1.9	41.9	-7.0	61.0*	HSP90 inh confirm=70.0*;FLuc counter=73.1*
Cc1nc2sc(-c3ccccc3)cc2c(=O)n1/N=C/N(C)C	-20.9	-234.8	6.5	7.2	-2.9
O=C(O)c1ccc(N/N=C/C2=C(N3CCOCC3)C(=C\c3ccccc3)/CC2)cc1	-18.1	-65.0	-6.8	1.5	17.6*	HSP90 inh confirm=2.9;FLuc counter=2.4
COc1ccc(C(=O)Nc2ccc(S(=O)(=O)N3CCOCC3)cc2)cc1OC	1.6	16.4	-6.6	-12.6	-1.6
Cc1ccccc1-c1nc2sc3c(c2c(=O)n1N)CCCC3	5.1	-28.3	7.2	-4.8	37.6*	HSP90 inh confirm=36.6*;FLuc counter=37.0*
CCOC(=O)Oc1c(OC)cc(C(=O)O[C@@H]2C[C@@H]3CN4CCc5c([nH]c6cc(OC)ccc56)[C@H]4C[C@@H]3[C@H](C(=O)OC)[C@H]2OC)cc1OC	-2.6	-62.2	-4.4	4.6	.
O=C1CN(C(=O)c2ccc(Br)o2)C(c2ccccc2)c2cc(F)ccc2N1 (stereo unspecified)	-5.8	-2.2	0.2	-2.5	-0.1
O=C(Nc1ccc2c(c1)nc1n2CCSC1)c1ccco1	-3.0	-75.3	-2.3	5.3	35.2*	HSP90 inh confirm=44.6*;FLuc counter=20.3*
CCOC(=O)N1CCC(Nc2c(N3CCN(c4cc(Cl)ccc4C)CC3)c(=O)c2=O)CC1	-4.3	10.8	-8.6	7.0	-2.0
Cc1nc(SCc2ccc([N+](=O)[O-])cc2)nc2ccccc12	-0.3	9.3	-10.9	-7.5	-1.0
CCNc1ccc(C(=O)O)cc1N	6.8	-96.0	2.5	-5.6	54.7*	HSP90 inh confirm=2.4;FLuc counter=-5.8
CC1CCCCC12NC(=O)N(CC(=O)NCc1ccc3c(c1)OCO3)C2=O (stereo unspecified)	-2.9	-0.4	7.7	0.3	25.5*	HSP90 inh confirm=-5.6;FLuc counter=-9.8
Cc1noc(C(=O)NCc2ccc(F)cc2)c1Cl	-9.6	-8.4	-9.5	-8.0	2.3
CCn1c(C)nc2cc(N)ccc21	0.4	24.6	-3.2	-1.7	34.1*	HSP90 inh confirm=8.4;FLuc counter=-1.8
O=C(CSc1nnc(-c2ccccc2)n1-c1ccc(Cl)cc1)NC1CCS(=O)(=O)C1 (stereo unspecified)	15.2	17.9	0.9	7.4	-2.0
CCOC(=O)c1cccc(NC(=O)c2cc3ccccc3o2)c1	31.1	-3.4	1.1	17.0	6.5
C=CCOc1ccc(/C=N/NC(=O)c2cc3c(OC)cc(OC)cc3[nH]2)cc1	9.2	-314.2	-3.1	-8.7	-1.7
Cc1ccc2[nH]c(=O)c(CN(CC3CCCO3)S(=O)(=O)c3c(C)ccc4nsnc34)cc2c1 (stereo unspecified)	1.9	10.9	4.9	3.6	3.8

From PubChem
